Only some compounds are listed: those with a hit (about 6.9% of all), similar ones and a draw of the others.
IL-1B inflam inh – qHTS for Inhibitors of Inflammasome Signaling: IL-1-beta AlphaLISA Primary Screen | actives 4.7% (n = 360,000) | THP-1 LPS/ATP IL-1B secretion, AlphaLISA, 16 h; hits give low values | AID 743279, 2014 | activity change, % at 57.5 µM; in the data active = activity change below about -50%; inconclusive = mostly about -30% to -49%; also: % is scaled to controls: 0 for no effect and ±100 for the full control effect
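Secreted IL-1B measured by AlphaLISA bead assay after 16 h compound exposure of THP-1 cells; compounds (final up to 57.5 uM) added 1 h before LPS (250 ng/mL) and ATP (1.25 mM) stimulation; lower signal means less secretion.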
SW480 rerep – A quantitative high throughput screen for small molecules that induce DNA re-replication in SW480 colon adenocarcinoma cells | SW480 DNA re-replication, Hoechst DNA content imaging, 48 h | Potency, µM (top dose mostly 46.1 µM), for the others: at the highest dose re-replication activation, usual class: activators | actives 1.8% (n = 340,000) | AID 624297, 2012; also: potency is read from the fitted curve at half-maximal effect; % of control where 0% means no effect; nearly all actives have a fitted effect of over 55% in size
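DNA re-replication was detected as more nuclei of elevated Hoechst intensity after 48 hr exposure to compound (23 nL pinned per well of 250 cells).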
Giardia kill – Small Molecules that selectively kill Giardia lamblia: qHTS | Giardia lamblia trophozoite viability | activity change, % at 7.66 µM, hits read low | actives 0.15% (n = 340,000) | AID 540267, 2011; in the data active = activity change below about -80%; inconclusive = between about -30% and that limit;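 also: parasites exposed to compound for two days anaerobically before the ATP read; % is scaled to controls: 0 for no effect and ±100 for the full control effect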
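Viability, read as ATP luminescence: trophozoites at 100 cells/well, compound added, 48 hrs anaerobic at 37 deg C, then 15-30 min room-temperature development before reading.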
Vif-APOBEC3F blk – qHTS for Inhibitors of Vif-A3F Interactions: qHTS; HeLa A3F-eYFP + Vif (tagged APOBEC3F with the HIV-1 protein that degrades it), YFP fluorescence increase; Potency, µM (series often up to 46.1 µM), without a hit: at the top dose activity, negative = active; actives 0.2% (n = 390,000); also: potency is read from the fitted curve at half-maximal effect; % of control where 0% means no effect; nearly all actives have a fitted effect of over 65% in size
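HeLa cells stably expressing Vif plus C-terminally eYFP-tagged A3F were seeded, incubated overnight at 37 deg C, dosed with compound, incubated overnight again at 37 deg C. Yellow fluorescence (Ex 488/Em 500-530) reported blocked Vif-mediated A3F-eYFP degradation.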
Vif-A3G inh – qHTS for Inhibitors of Vif-A3G Interactions: qHTS. Potency, µM (doses to about 46.1 µM), for the others: at the top dose activity, negative = active, hits mostly inhibitors. AID 602310, 2012. HeLa A3G-eYFP + Vif (tagged APOBEC3G with the HIV-1 protein that degrades it), YFP fluorescence, overnight. DNA dC->dU-editing enzyme APOBEC-3G (Homo sapiens), Q9HC16. actives 0.076% (n = 410,000); also: potency is read from the fitted curve at half-maximal effect; % is scaled to controls: 0 for no effect and ±100 for the full control effect; nearly all actives have a fitted effect of over 60% in size
Target sequence (Q9HC16 whole entry, looked up): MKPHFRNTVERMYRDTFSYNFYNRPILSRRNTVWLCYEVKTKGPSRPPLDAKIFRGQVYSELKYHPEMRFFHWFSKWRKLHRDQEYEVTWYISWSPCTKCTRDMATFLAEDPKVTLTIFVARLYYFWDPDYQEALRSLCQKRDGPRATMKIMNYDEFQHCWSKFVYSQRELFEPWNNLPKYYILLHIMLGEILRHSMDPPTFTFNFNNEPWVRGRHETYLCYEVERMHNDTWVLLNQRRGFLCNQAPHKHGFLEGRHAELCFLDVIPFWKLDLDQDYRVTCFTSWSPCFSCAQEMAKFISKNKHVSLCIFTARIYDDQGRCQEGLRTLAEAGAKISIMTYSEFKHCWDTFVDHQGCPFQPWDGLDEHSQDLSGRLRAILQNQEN
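Read-out is eYFP fluorescence (Ex 488/Em 500-530) from Vif-expressing HeLa A3G-eYFP cells; more signal means A3G escaped Vif-mediated degradation. Cells plated overnight, compound pinned in, incubated overnight at 37 deg C.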
MCF10A rerep – A quantitative high throughput screen for small molecules that induce DNA re-replication in MCF 10a normal breast cells. actives 2.9% (n = 350,000). MCF 10A DNA re-replication, Hoechst nuclear intensity, 48 h. AID 624296, 2012. Potency, µM (series often up to 46.1 µM), for the others: top-dose activity, positive = re-replication, most hits filed as activators; also: potency is read from the fitted curve at half-maximal effect; % of control where 0% means no effect; nearly all actives have a fitted effect of over 50% in size
An asterisk follows results filed as active; ? = inconclusive; . = not tested or not shown; [ ] = another dose, or the depositor's remark. Unless noted, calls follow the shape of the dose curve; as a rule, active = well fitted curve in the direction sought with a large enough effect; inconclusive = small, poorly fitted or top-dose-only effect, or another doubt; inactive = no such curve, though single readings can be large; an effect the other way counts as inactive or inconclusive.

SMILES	IL-1B inflam inh	SW480 rerep	Giardia kill	Vif-APOBEC3F blk	Vif-A3G inh	MCF10A rerep
CCC/C(C#Cc1ccsc1)=C1/c2ccccc2C(=O)N1c1ccccc1	-89*	?	62	8%	?	23µM*
CN(C(=O)c1cc2c(Cl)nc3ccccc3c2s1)c1cccc(C(F)(F)F)c1	.	.	.	1%	1%	.
C=CCNc1nc(-c2cc3ccccc3o2)cs1	-95*	73%	-9	-10%	-15%	5%
COc1ccc(NC(=O)c2cn(CC(C)C)c(=O)c3cc(OC)c(OC)cc23)cc1Cl	.	.	.	3%	-1%	.
Cn1c(=O)n(Cc2ccc(Br)cc2)c2ccccc21	-108*	2%	17	1%	7%	-2%
Cc1ccc(C(=O)c2ccccc2C(=O)OCC(=O)NCCc2ccc(Cl)cc2Cl)cc1	-17	.	-4	-13%	1%	1%
COc1ccc(NC(=O)CC2C(=O)NCCN2C(=O)Nc2ccc(C(F)(F)F)cc2)cc1 (centres undefined)	-79*	?	9	-2%	-5%	6%
COc1cc2c3nnc(-c4ccc(F)cc4)c-3cn(Cc3ccc(C)cc3)c2cc1OC	13	1%	14	-343%	?	?
Cc1ccc(-c2nn(-c3cc(N4CCNCC4)ccc3[N+](=O)[O-])c(=O)c3ccccc23)cc1	-182*	-1%	-2	-1%	0%	-7%
O=Nc1c(O)n(Cc2ccccc2)c2ccccc12	-2	-4%	0	1%	-10%	1%
COc1ccc2c(c1)[nH]c(=O)c1sc3ccccc3c12	0	3%	9	-19%	-11%	13µM*
COc1ccc(/C=N/NC(=O)c2cccnc2)cc1COc1ccc([N+](=O)[O-])c(C)c1	.	12µM*	-8	-6%	?	2.1µM*
COc1ccc(CNc2nc3c(-c4ccc(C)cc4)nnn3c3ccccc23)cc1	.	.	.	0%	-3%	.
COC(CNC(=O)Cc1c(C)nc2c(-c3ccccc3)c(C)nn2c1C)OC	-8	-13%	-21	2%	1%	-3%
CCN(CC)C(=O)C1CCCN(c2ncnc3c2cnn3-c2cccc(C)c2)C1 (centres undefined)	-56*	-4%[9.22 µM]	-1	9%	1%	9%
COc1ccc(/C=C/CN2CCCC(CCC(=O)NCc3ccc(F)c(F)c3)C2)cc1 (centres undefined)	-84*	24%	15	-1%	1%	?
Cc1ccccc1Cn1cc(S(=O)(=O)CC(=O)Nc2nccs2)c2ccccc21	-64*	0%	-9	-7%	-7%	-25%
Cc1cc(C)c(S(=O)(=O)Nc2ccc(-c3ccc(N4CCCCC4)nn3)cc2)c(C)c1	.	.	.	3%	0%	.
O=C(c1ccc(S(=O)(=O)Cc2ccccc2F)c([N+](=O)[O-])c1)N1CCCC1	-103*	5%	5	6%	6%	-1%
CC(C)OCCCn1c(=NC(=O)c2ccncc2)c(C#N)cc2c(=O)n3ccccc3nc21	0	-9%	-12	-12%	0%	-8%
O=C(Nc1nc(-c2cccs2)cs1)c1ccc(Cl)cc1	-6	0%	-1	-5%	-10%	?
CCc1nc2c(OCC=C(C)C)cccn2c1N(C)C(=O)c1ccccc1F	-69*	.	.	.	4%	.
Cc1ccccc1-n1c(=O)c2c3c(sc2n2cnnc12)CCCC3	.	.	.	-5%	0%	.
Cc1cc(N2C3CCC2CC(O)(c2ccc(F)cc2)C3)nc(-c2ccccc2)n1 (centres undefined)	-56*	0%	-4	-18%	-9%	1%
Cc1cccc(C)c1N(CC(=O)N1CCN(c2ccccc2F)CC1)S(C)(=O)=O	1	-7%	0	-3%	3%	0.65µM*
SMILES	IL-1B inflam inh	SW480 rerep	Giardia kill	Vif-APOBEC3F blk	Vif-A3G inh	MCF10A rerep
O=C(COc1ccccc1C(=O)Nc1ccccc1F)Nc1ccc(Br)cc1	.	.	.	.	1%	.
COC(=O)C1CC23C=CCN4CCC5(c6ccccc6NC15C2C)C43 (centres undefined)	38	0.92µM*	-2	15%	?	?
O=C(CS(=O)Cc1ccco1)NCC=CCOc1cc(CN2CCCCC2)ccn1 (centres undefined)	.	2%	.	.	.	1%
COc1ccc(C2=NN(C(=O)COc3ncnc4ccccc34)C(c3ccco3)C2)cc1 (centres undefined)	?	?	11	-3%	-10%	16%
COc1ccc(NC(=O)CSc2nc(-c3cc(OC)c(OC)c(OC)c3)[nH]c2-c2ccc(F)cc2)cc1	.	.	.	8%	-6%	.
COC(=O)c1cc(C(=O)N2CCN(c3cccc(C)c3C)CC2)cc([N+](=O)[O-])c1	31	4.1µM*	-5	-7%	?	?
COc1ccc(C(=O)CC2(O)C(=O)N(Cc3ccccc3)c3ccc(Br)cc32)cc1 (centres undefined)	.	.	.	-9%	-7%	.
CCCCCc1cc[n+](CC(=O)c2ccccc2)cc1	.	.	.	.	-1%	.
CCOc1ccc2nc(-c3ccccc3)[nH]c2c1	-3	18µM*	?	-6%	?	5.2µM*
CCCCCC(=O)Nc1cc(S(=O)(=O)N2CCOCC2)ccc1N1CCN(C)CC1	-16	4%	-23	-4%	-4%	1%
CC(C)SC1=NC(C)(C)C=C(/C=C/c2c(Cl)cccc2Cl)N1	-82*	?	-6	6%	-12%	18µM*
Cc1cc(NC(=O)/C=C/c2ccc(Br)cc2)no1	9	10µM*	-3	-15%	0%	4%
COC(=O)C1=C(C)N(Cc2ccccc2)C(=NCc2ccc3c(c2)OCO3)N[C@H]1c1ccccc1	-57*	1%	5	2%	5%	?
CCOC(=O)c1c(NC(=O)c2ccco2)n(C2CCCCC2)c2nc3ccccc3nc12	-21	-3%	5	2%	-9%	6%
CCC(=O)Oc1c(Sc2ccc(Cl)cc2)c(C)nn1C(C)(C)C	.	.	.	-1%	-2%	.
O=C(Cn1c(=O)n(Cc2ccc3c(c2)OCO3)c(=O)c2oc3ccccc3c21)Nc1ccccc1F	.	.	.	-12%	0%	.
Cc1ccc(NC(=O)C2CCN(S(C)(=O)=O)CC2)cc1Cl	-61*	?	-19	5%	0%	0%
CCOC(=O)N1CCN(C(=O)c2ccc(Cn3c(=S)[nH]c4ccc(Br)cc4c3=O)cc2)CC1	-63*	?	-26	-12%	6%	4%
O=[N+]([O-])c1cccc(S(=O)(=O)NCCNS(=O)(=O)c2cccc([N+](=O)[O-])c2)c1	.	2%	.	.	.	1%
COc1ccc2nc(NC(=S)NC(=O)c3ccco3)sc2c1	-20	13%	?	10µM*	0%	0%

Compound activity (PubChem BioAssay)
